From PubChem
Cycloheximide cs – counter-screen hit for Shiga toxin inhibitors, cycloheximide. cell reporter, cycloheximide protein synthesis inhibition counterscreen. max response, %. 12% of 300,000 active. AID 2314; in the data active = max response mostly above about 13%, no sharp cut-off; inactive = mostly below about 14%; also: read at 38.3 µM for the half of the compounds with a filed dose; 0% is about no effect
Shiga toxin inh – Shiga toxin inhibition; Vero cells, Shiga toxin protein synthesis inhibition reporter; inhibition, % at 38.7 µM; 9.2% of 290,000 active; AID 2315; in the data active = inhibition mostly above about 28%, no sharp cut-off; inactive = mostly below about 43%; also: 0% is about no effect
Pf growth 96h – P. falciparum growth inhibition at 96 hours | P. falciparum luciferase reporter growth, 96 h | Potency, µM (series often up to 28.7 µM), inactives show top-dose activity change, negative = inhibition, hits mostly inhibitors | 6.9% of 320,000 active | AID 504834; also: potency is read from the fitted curve at half-maximal effect; % is scaled to controls: 0 for no effect and ±100 for the full control effect
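Two parasite generations (96 h, 37 C, 5% CO2) of compound exposure in infected erythrocytes (0.05% parasitemia, 2% hematocrit). Luciferase-reporter P. falciparum; decreased luminescence indicates inhibited growth, aimed at apicoplast-acting delayed death.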
Pf growth 48h – inhibits P. falciparum growth in the first generation, 48 h; P. falciparum luciferase growth in erythrocytes, 48 h; Potency, µM (top dose mostly 28.7 µM), without a hit: top-dose activity change, negative = inhibition, most hits filed as inhibitors; 5.9% of 310,000 active; AID 504832; also: potency is read from the fitted curve at half-maximal effect; % is scaled to controls: 0 for no effect and ±100 for the full control effect
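A one-generation exposure of luciferase-tagged malaria parasites in RPMI 1640/Albumax erythrocyte culture, 37 C and 5% CO2. Inhibition is inferred from decreased luminescence after adding detection reagent.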
HCMV inh – human cytomegalovirus inhibition; HFF cells, HCMV-luciferase reporter, 72 h; stronger effect = lower value; activity change, negative = inhibition, % at 57.5 µM; 4.5% of 410,000 active; in the data active = activity change below about -60%; inconclusive = no clear call, values can overlap the other calls; inactive = above about -39%; also: % is scaled to controls: 0 for no effect and ±100 for the full control effect
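After 16 h attachment at 37C, HFF cells received test compound and HCMV-luciferase (1 PFU/cell); reporter luminescence read 72 h later, data normalized against buffer-only and known inhibitor Salinomycin.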
* marks the source's active call; other numbers are inactive results; [ ] = remark or other dose. Most compounds without a hit are left out; they make up all but 20% or so of the library. Unless noted, calls follow the shape of the dose curve; as a rule, active = well fitted inhibition curve with a large enough effect; inconclusive = small, poorly fitted or top-dose-only effect, or another doubt; inactive = no such curve, though single readings can be large or run the other way.

`CC(C)(C)c1ccc(C(=O)Nc2ccc3nc(SCC(=O)N4CCCC4)sc3c2)cc1` gave HCMV inh -97*.
For Cc1ccc(NC(=O)Nc2nnc(SCC(=O)N3CCC(C)CC3)s2)cc1 the results were HCMV inh -88*.
For COc1cccc(CN(C(=O)c2cc3ccccc3oc2=O)C2CC2)c1 the results were Cycloheximide cs 26*, Shiga toxin inh 78*, Pf growth 48h -27% and HCMV inh -9.
Cc1nc2c([nH]1)c(=O)n(C)c(=O)n2Cc1ccco1 was read as Pf growth 96h 5.4µM* and Pf growth 48h 4%.
Screening CCOC(=O)C1CCN(C(C(=O)NC2CCCC2)c2ccc(C)cc2)CC1 (centres undefined) returned Cycloheximide cs 1, Shiga toxin inh -20, Pf growth 96h 10µM* and HCMV inh -36.
For Fc1ccccc1CSc1nc2ncccc2[nH]1 the results were Cycloheximide cs 45*, Shiga toxin inh 63*, Pf growth 96h -22%, Pf growth 48h 8% and HCMV inh 19.
`NNC(=O)c1cc2ccccc2cc1NS(=O)(=O)c1ccccc1` gave Cycloheximide cs 2, Shiga toxin inh -3, Pf growth 96h inconclusive, Pf growth 48h 5.9µM* and HCMV inh 20.
CCC(=O)N1N=C2C3CCN(CC3)C2C1c1ccc(C)cc1 (centres undefined) was read as Cycloheximide cs -4, Shiga toxin inh 10, Pf growth 96h 4.1µM*, Pf growth 48h 14% and HCMV inh 23.
Screening COc1ccccc1CN1CN(S(=O)(=O)c2ccccc2)c2nc3ccccc3nc21 returned Cycloheximide cs 31*, Shiga toxin inh 110*, Pf growth 96h inconclusive, Pf growth 48h inconclusive and HCMV inh inconclusive.
`Cc1ccc(C(=O)C(C)OC(=O)CCS(=O)(=O)c2ccc(C)cc2)cc1` (centres undefined) gave Pf growth 96h -7%, Pf growth 48h -4% and HCMV inh -14.
O=C(NCCc1ccccc1)c1cnn(-c2ccc(F)cc2)c1-n1cccc1 was read as HCMV inh -26.
CCOc1ccc(NC(=O)CCc2c(C)nc3nc(C)nn3c2C)cc1 was read as HCMV inh -5.
COc1ccc(NC(=O)CN2C(=O)C(=O)c3ccccc32)c(OC)c1 was read as HCMV inh 49.
For CC(C)(O)C#Cc1ccc(C(=O)N2CCC(C(N)=O)(N3CCCCC3)CC2)o1 the results were Cycloheximide cs -3, Shiga toxin inh -5, Pf growth 96h inconclusive, Pf growth 48h 1% and HCMV inh -16.
CC1(C)CCCN(Cc2c(O)ccc3c(=O)c(-c4nc5ccccc5s4)c(N)oc23)C1 was read as Cycloheximide cs 33*, Shiga toxin inh 77*, Pf growth 96h inconclusive, Pf growth 48h inconclusive and HCMV inh 1.
Screening Cc1nc2c3ccccc3nc(NNC(=O)CCC(=O)NC(C)C)n2n1 returned Cycloheximide cs -2, Shiga toxin inh -5, Pf growth 96h 6.6µM*, Pf growth 48h 32% and HCMV inh -4.
CCn1ccnc1CN1CCCC(C(=O)c2cc(C)c(OC)c(C)c2)C1 (centres undefined) was read as Cycloheximide cs -2, Shiga toxin inh 14, Pf growth 96h inconclusive, Pf growth 48h 12µM* and HCMV inh -32.
CCCn1c(=O)c(C(=O)NCc2ccccc2Cl)c(O)c2ccccc21 was read as Cycloheximide cs -2, Pf growth 96h 30%, Pf growth 48h -24% and HCMV inh -37.
`Cc1ccc(CNC(=S)Nc2ccc(NS(=O)(=O)c3ccc(C)cc3)cc2)cc1` gave Cycloheximide cs 0, Shiga toxin inh -6, Pf growth 96h 10µM*, Pf growth 48h -21% and HCMV inh -4.
`CCN1CCN(c2ccc(NC(=O)c3ccc([N+](=O)[O-])o3)cc2Cl)CC1` gave Cycloheximide cs 23*, Shiga toxin inh -20, Pf growth 96h inconclusive, Pf growth 48h inconclusive and HCMV inh -96*.
`CCOc1ccc(/C=C/C2=NNC(=O)CC2)cc1` gave Cycloheximide cs 23*, Shiga toxin inh 53*, Pf growth 96h 71%, Pf growth 48h 51% and HCMV inh -4.
Screening Cc1ccc(C(C)C)cc1S(=O)(=O)Nc1ccncc1 returned Cycloheximide cs 1, Shiga toxin inh 6, Pf growth 96h 37%, Pf growth 48h 33% and HCMV inh 3.
O=C(CCN1C(=O)S/C(=C\c2ccccc2)C1=O)Nc1ccc(S(=O)(=O)Nc2nccs2)cc1 was read as Cycloheximide cs -2, Shiga toxin inh -19, Pf growth 96h inconclusive, Pf growth 48h -7% and HCMV inh 17.
`Cc1ccc(C(=O)NN2C(=O)/C(=C/c3cn(C)c4ccccc34)SC2=S)cc1` gave Cycloheximide cs -2, Shiga toxin inh -5, Pf growth 96h 8%, Pf growth 48h -10% and HCMV inh -69*.
COc1ccccc1OCCNC(=O)c1ccc(Br)cc1 was read as Cycloheximide cs 36*, Shiga toxin inh 62*, Pf growth 96h inconclusive, Pf growth 48h 31% and HCMV inh 155.
`CC1CCN(C(=O)CN(c2ccccc2)S(=O)(=O)N(C)C)CC1` gave Cycloheximide cs -3, Shiga toxin inh -3, Pf growth 96h inconclusive, Pf growth 48h 4% and HCMV inh 21.
For O=C(Nc1cccc(C(F)(F)F)c1)C12CC3CC(CC(C3)C1)C2 the results were Cycloheximide cs 1, Shiga toxin inh 14, Pf growth 96h -7%, Pf growth 48h 13µM* and HCMV inh -5.
`CN(c1ccccc1)S(=O)(=O)c1ccc(NC(=O)c2ccccc2C(=O)O)cc1` gave HCMV inh -18.
`CCS(=O)(=O)c1nc(S(=O)(=O)c2ccc(Cl)cc2)c(NCc2ccco2)s1` gave Cycloheximide cs 0, Shiga toxin inh 13, Pf growth 96h inconclusive, Pf growth 48h inconclusive and HCMV inh -34.
Screening COc1cccc(C2=NC(C)(CC(=O)NCc3ccccc3F)ON2C)c1 (centres undefined) returned HCMV inh -10.
`O=C(NC1CCCCC1)c1ccc2c(c1)N(Cc1ccc(Cl)cc1)C(=O)c1ccccc1S2(=O)=O` gave HCMV inh 9.
Cn1c(=O)[nH]c(=O)c2c1nc(NC1CCCC1)n2Cc1ccccc1 was read as Cycloheximide cs -2, Pf growth 96h 2%, Pf growth 48h -5% and HCMV inh 52.
O=C(COc1ccc(Cl)cc1)Nc1cc(-c2ccccc2)no1 was read as HCMV inh 13.
`C=C(C)CN(CC)C(=O)c1ccc(OC2CCN(S(=O)(=O)N(C)C)CC2)cc1` gave Cycloheximide cs 38*, Shiga toxin inh 55*, Pf growth 96h 4.1µM*, Pf growth 48h 0% and HCMV inh -1.
Screening CCc1cc(SC#N)cc(CC)c1NC(=O)CCl returned Cycloheximide cs -1, Shiga toxin inh -2, Pf growth 96h inconclusive, Pf growth 48h 10µM* and HCMV inh -74*.
`O=C(COC(=O)c1ccccc1)Nc1ccc(Cl)cn1` gave Cycloheximide cs 15, Shiga toxin inh 66, Pf growth 96h 59%, Pf growth 48h 38% and HCMV inh -4.
